{
  "source": "ChEMBL document CHEMBL1201862",
  "about": "“PubChem BioAssay data set” (2004)",
  "note": "Hit rate of the full screen: of about 400,000 compounds, about 2,100 (0.53%) were called active. Roughly 14% stayed inconclusive and do not appear here. No rule for the calls is given here. The entries come from a sample that favours actives as a whole.",
  "data": [
    {"target": "Ataxin-2 (Homo sapiens) (UniProt Q99700)", "sequence (Q99700 whole entry)": "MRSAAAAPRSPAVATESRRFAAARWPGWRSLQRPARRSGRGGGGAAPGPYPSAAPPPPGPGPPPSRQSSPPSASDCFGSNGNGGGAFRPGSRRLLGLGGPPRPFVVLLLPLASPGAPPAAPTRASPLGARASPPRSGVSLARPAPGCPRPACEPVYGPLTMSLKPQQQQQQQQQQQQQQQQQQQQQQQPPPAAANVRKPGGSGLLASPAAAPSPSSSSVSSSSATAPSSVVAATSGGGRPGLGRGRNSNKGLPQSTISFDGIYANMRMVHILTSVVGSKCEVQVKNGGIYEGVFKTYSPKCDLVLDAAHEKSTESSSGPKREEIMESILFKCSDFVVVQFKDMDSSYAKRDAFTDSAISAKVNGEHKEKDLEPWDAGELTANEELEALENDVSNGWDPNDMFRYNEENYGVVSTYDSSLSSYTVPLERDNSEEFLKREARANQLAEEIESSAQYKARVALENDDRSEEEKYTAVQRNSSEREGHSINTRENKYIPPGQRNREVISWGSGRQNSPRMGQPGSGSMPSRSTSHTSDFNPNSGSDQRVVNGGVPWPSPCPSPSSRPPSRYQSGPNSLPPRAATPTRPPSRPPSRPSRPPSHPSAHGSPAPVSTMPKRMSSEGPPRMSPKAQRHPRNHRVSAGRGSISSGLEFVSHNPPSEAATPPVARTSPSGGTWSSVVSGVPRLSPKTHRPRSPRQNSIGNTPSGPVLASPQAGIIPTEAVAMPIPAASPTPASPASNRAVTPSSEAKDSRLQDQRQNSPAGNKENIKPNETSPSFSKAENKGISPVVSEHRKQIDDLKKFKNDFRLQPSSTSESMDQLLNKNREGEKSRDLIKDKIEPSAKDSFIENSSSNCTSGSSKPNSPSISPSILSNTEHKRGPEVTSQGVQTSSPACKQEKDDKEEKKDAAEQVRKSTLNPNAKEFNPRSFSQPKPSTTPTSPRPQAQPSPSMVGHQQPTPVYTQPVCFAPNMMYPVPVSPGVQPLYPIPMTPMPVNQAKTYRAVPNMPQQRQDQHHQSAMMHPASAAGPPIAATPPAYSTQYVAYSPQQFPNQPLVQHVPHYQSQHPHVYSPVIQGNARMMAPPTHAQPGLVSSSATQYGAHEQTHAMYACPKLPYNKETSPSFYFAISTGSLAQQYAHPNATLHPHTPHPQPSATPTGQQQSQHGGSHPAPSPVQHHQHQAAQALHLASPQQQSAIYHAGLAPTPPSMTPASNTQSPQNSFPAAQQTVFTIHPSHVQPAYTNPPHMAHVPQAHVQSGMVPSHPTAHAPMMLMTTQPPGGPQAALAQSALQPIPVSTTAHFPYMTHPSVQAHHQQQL", "assay": "qHTS for Inhibitors of ATXN expression.", "type": "functional", "values": [
      {"smiles": "COc1ccc2nc(C)cc(N/N=C/c3cccc(OC)c3O)c2c1", "Potency": "35.5 µM (active)"},
      {"smiles": "Oc1ccc(C23CC4CC(CC(C4)C2)C3)cc1O", "Potency": "39.8 µM (active)"},
      {"smiles": "Cc1c(Br)c(C(F)(F)F)nn1CC(=O)NCc1ccco1", "Potency": "inactive"},
      {"smiles": "Cc1nc(N/N=C/c2ccc(Br)cc2)cc(N2CCOCC2)n1", "Potency": "inactive"},
      {"smiles": "CCn1nc(NC(=O)C(C)(C)C)c2cc3cccc(C)c3nc21", "Potency": "inactive"},
      {"smiles": "CCCSc1nc2c(c(=O)[nH]c(=O)n2C)n1Cc1ccccc1", "Potency": "inactive"},
      {"smiles": "CC(C)(C)C(=O)NC(=S)Nc1ccc(C(F)(F)F)cc1", "Potency": "inactive"},
      {"smiles": "Cc1ccc(Nc2nc(Cl)c(C=O)s2)cc1Cl", "Potency": "inactive"},
      {"smiles": "CCOc1cc(/C=C2/C(=N)N3C(=NC2=O)SN=C3S(=O)(=O)CC)ccc1OC(=O)c1ccco1", "Potency": "inactive"},
      {"smiles": "Cc1nn2c(NCCN(C)C)c3c(nc2c1-c1ccccc1)CCCC3", "Potency": "35.5 µM (active)"},
      {"smiles": "CCN(CC)c1ncnc2c1cnn2Cc1ccc(Cl)cc1", "Potency": "inactive"},
      {"smiles": "COC(=O)C1C2CC3c4[nH]c5cc(OC)ccc5c4CCN3CC2CC(OC2CCCCO2)C1OC", "note": "(stereo not drawn)", "Potency": "inactive"},
      {"smiles": "Cn1c2ccccc2c(=O)c2c(=O)n(C3CCCCCC3)c(C3CCCCC3)nc21", "Potency": "inactive"},
      {"smiles": "COc1ccc(C2=CSC3=NCCN23)cc1Br", "Potency": "inactive"},
      {"smiles": "CCC1(C)Cc2ccccc2-c2ncnc(O)c21", "note": "(stereo not drawn)", "Potency": "inactive"},
      {"smiles": "Cc1ccc(C2=CC(c3c(F)cccc3Cl)n3ncnc3N2)cc1C", "note": "(stereo not drawn)", "Potency": "inactive"},
      {"smiles": "CC(C)(C)c1ccc(-n2nc(C#N)c(Cl)cc2=O)cc1", "Potency": "15.8 µM (active)"},
      {"smiles": "O=C(O)c1ccc2nc(-c3ccco3)c(-c3ccco3)nc2c1", "Potency": "inactive"},
      {"smiles": "O=C(CSc1nnc2ccccn12)Nc1ccc(S(=O)(=O)N2CCOCC2)cc1", "Potency": "inactive"},
      {"smiles": "CCCN(CC(=O)Nc1ccccc1C)C(=O)c1ccc(N2CCCC2=O)cc1", "Potency": "inactive"},
      {"smiles": "COCCNC(=O)c1c(N)n(-c2cccc(C)c2)c2nc3ccccc3nc12", "Potency": "inactive"},
      {"smiles": "COc1ccc(NC(=O)CSc2c3c(nc4cc(Cl)ccc24)CCCC3)cc1OC", "Potency": "31.6 µM (active)"},
      {"smiles": "CC(C)Cn1c([N+](=O)[O-])nc2c1c(=O)[nH]c(=O)n2C", "Potency": "29.9 µM (active)"},
      {"smiles": "CCc1ccc2c(c1)/C(=C/C(=O)c1cccs1)C(=O)N2", "Potency": "20 µM (active)"},
      {"smiles": "COc1cc(CNCCN2CCOCC2)ccc1OCc1ccc(Cl)cc1Cl", "Potency": "25.1 µM (active)"},
      {"smiles": "COc1ccc(C(=O)CCN2CCc3cc(OC)c(OC)cc3C2)cc1", "Potency": "26.7 µM (active)"},
      {"smiles": "O=C1C(=O)c2c(C(=O)c3ccccc3)coc2-c2ccccc21", "Potency": "35.5 µM (active)"},
      {"smiles": "CNC(=O)NC(=O)C(C)OC(=O)c1c2c(nc3ccccc13)/C(=C/c1cccs1)CC2", "note": "(stereo not drawn)", "Potency": "inactive"},
      {"smiles": "CCCn1c(=N)c(C(=O)NC2CCCC2)cc2c(=O)n3cccc(C)c3nc21", "Potency": "inactive"},
      {"smiles": "COc1cc(N2N=C(c3ccccc3)CC2c2ccccc2)c(C=O)cc1C=O", "note": "(stereo not drawn)", "Potency": "inactive"},
      {"smiles": "COc1ccc(C(=O)NNC(=O)c2ccc3ccccc3n2)cc1", "Potency": "17.8 µM (active)"},
      {"smiles": "CCn1nc(-c2ccccc2)c2nc3ccccc3nc21", "Potency": "inactive"},
      {"smiles": "CC1=CC2=NC(=O)/C(=C/c3coc4ccccc4c3=O)C(=N)N2O1", "Potency": "inactive"},
      {"smiles": "Nc1c(Cl)c(Cl)nc(C(=O)OCC(=O)NCc2ccccc2)c1Cl", "Potency": "inactive"},
      {"smiles": "S=C(c1ccc(-c2ccc(Br)cc2)o1)N1CCCCC1", "Potency": "inactive"},
      {"smiles": "O=c1oc2ccc(Br)cc2cc1S(=O)(=O)c1ccc(F)cc1", "Potency": "inactive"},
      {"smiles": "O=C1CCC(=O)N1c1nc2n(n1)C(c1ccccc1)C=C(c1ccc(Br)cc1)N2", "note": "(stereo not drawn)", "Potency": "inactive"},
      {"smiles": "c1cncc(-c2nnc(-c3cccnc3)nn2)c1", "Potency": "35.5 µM (active)"},
      {"smiles": "CC(C)c1ccccc1NC(=O)Nc1nc(C(N)Cc2ccc(C(F)(F)F)cc2)cs1", "note": "(stereo not drawn)", "Potency": "35.5 µM (active)"},
      {"smiles": "COC(=O)c1cc2c(=O)c3ccccc3oc2nc1/C=C/N(C)C", "Potency": "inactive"},
      {"smiles": "COC(=O)c1ccc(C2C(C#N)=C(N)Oc3cc(O)ccc32)cc1", "note": "(stereo not drawn)", "Potency": "inactive"},
      {"smiles": "CC(=O)C1=C(C)NC(SCC(=O)Nc2nc3ccccc3s2)=C(C#N)C1c1ccc(Cl)cc1", "note": "(stereo not drawn)", "Potency": "inactive"},
      {"smiles": "Cn1c(-c2ccc(F)cc2)cnc1NCc1ccc(F)cc1F", "Potency": "inactive"},
      {"smiles": "CCCn1/c(=N\\C(C)=O)c(C(=O)OCC)cc2c(=O)n3ccccc3nc21", "Potency": "inactive"},
      {"smiles": "COc1ccc(-c2cc(-c3ccc(N)cc3)nc(N)c2C#N)cc1OC", "Potency": "inactive"},
      {"smiles": "O=C(COC(=O)c1cc(S(=O)(=O)N2CCCC2)ccc1O)NCCc1ccccc1", "Potency": "inactive"},
      {"smiles": "COCCCNc1c(O)nc2cccc3c2c1-c1ccccc1C3=O", "Potency": "inactive"},
      {"smiles": "O=C(O)c1ccccc1-c1ccccc1C(=O)Nc1ccc2c(c1)nc(O)c1ccccc12", "Potency": "inactive"},
      {"smiles": "O=C(NC1CCCC1)C(c1ccc(Cl)cc1)N(Cc1ccc(F)cc1)C(=O)CCl", "note": "(stereo not drawn)", "Potency": "39.8 µM (active)"},
      {"smiles": "CC(=O)c1ccc2c(c1)c(C#N)c1ccccc1[n+]2[O-]", "Potency": "inactive"},
      {"smiles": "Cc1c(-c2ccc(Cl)cc2)c(=O)oc2c(CN3CCCC3)c(O)ccc12", "Potency": "inactive"},
      {"smiles": "CC(C)(NC(=O)c1cc(Cl)c2ccccc2c1O)C(=O)O", "Potency": "inactive"},
      {"smiles": "CN1CCN(c2ccc(NC(=O)c3ccc(-c4ccc(Cl)cc4)o3)cc2)CC1", "Potency": "25.1 µM (active)"}
    ]}
  ]
}
